High-throughput results: PubChem, National Center for Advancing Translational Sciences (NCATS)
p53ts 39C tox – qHTS Screen for Compounds that Selectively Target Cancer Cells with p53 Mutations: Cytotoxicity of p53ts Cells at the Nonpermissive Temperature. hit rate 1.5% among 130,000. H1299-p53A138V viability at 39C, ATP luminescence, 24 h. Potency, µM (top dose mostly 46.1 µM), hits mostly cytotoxic; further: nearly all actives have a fitted effect of over 55% in size
HBB splice mod – qHTS Assay for Modulators of Hemoglobin Beta Chain Splicing; HBB splicing reporter cell assay, activation; EGFP reporter with mutant IVS2-654 intron; response scale: normalised to 500 nM splice-correcting PNA; Potency, µM (highest dose often 46.1 µM), usual class: activators; hit rate 0.06% among 65,000; AID 925, 2007
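Compounds were applied for 2 days to HeLa EGFP-654 cells, 500/well in Optimem with 2% FCS. The reporter's EGFP is disrupted by mis-splicing of beta-globin intron IVS2-654. Readout: summed well GFP fluorescence from 488 nm laser scanning; reference was 500 nM antisense […] 654 PNA.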
p53ts 32C tox – qHTS Screen for Compounds that Selectively Target Cancer Cells with p53 Mutations: Cytotoxicity of p53ts Cells at the Permissive Temperature; H1299-p53A138V at 32C, ATP luminescence viability, 24 h; Potency, µM (doses to about 46.1 µM), hits mostly cytotoxic; hit rate 0.93% among 130,000; further: nearly all actives have a fitted effect of over 55% in size
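Cells: H1299 p53ts (A138V), 600/well, pre-incubated 16–30 h at 37C. Cpd up to 46 uM, 24 h, 32C. Readout: ATPlite luminescence, 20 min RT. Normalization: DMSO vs tamoxifen 100 uM. AC50 by Hill equation.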
Peg3 imprint – qHTS Assay for Compounds that Induce Erasure of Genomic Imprints; mouse ES Peg3-LacZ reporter, beta-gal luminescence, 40 h; Potency, µM (series often up to 60.7 µM), actives largely listed as activators; hit rate 0.02% among 110,000
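Each well holds 300 Peg3LacZ-Neo (maternal) female ES cells incubated 40 h at 37C, 5% CO2. LacZ is measured by BetaGlo luminescence, with AC50 and maximum efficacy derived from dose-response curves.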
Epigenetic mod – qHTS Assay for Epigenetic Modulators; AID 597, 2007; mouse C127i GFP locus derepression, cytometry, 30 h; hit rate 0.09% among 68,000; Potency, µM (doses to about 46.1 µM)
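Read-out is the number of GFP-positive cells, scored as fluorescent objects 20 to 120 um wide, reflecting derepression of a silenced CMV-GFP reporter in murine C127i cells after 30 h compound exposure at 37 C.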
Ub-GFP proteasome – Ubiquitin-GFP Assay | 67,000 tested, under 10 active | Ubiquitin-GFP reporter cells, proteasome inhibition, GFP fluorescence; response scale: untreated = 0%, 10 µM MG-132 = 100% | Potency, µM (doses to about 45.9 µM), actives largely listed as activators; active means well fitted activation curve with a large enough effect, not every such curve was filed as active; inconclusive means small, poorly fitted or top-dose-only effect, or another doubt; inactive means no such curve, though single readings can be large or run the other way
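U2OS cells stably expressing ubiquitin(G76V)-GFP, seeded overnight in 0.5% FBS medium, were exposed to compounds (qHTS, 46 uM to 2.9 nM) for 4 hr at 37 °C. GFP-positive cells were counted by laser cytometry (488 ex/515 em), normalized between basal and 10 uM MG-132.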
Large screens that a line does not name were inactive; ! = not active in a repeat. The list is not random: actives were taken first. Their share in the collection is about 1.6%. Unless noted, the call rests on the fitted dose curve; in most records, active means well fitted curve in the direction sought with a large enough effect; inconclusive means small, poorly fitted or top-dose-only effect, or another doubt; inactive means no such curve, though single readings can be large; an effect the other way counts as inactive or inconclusive.

CCc1ccc(NC(=O)Cn2nc3c4ccccc4n(Cc4ccccc4)cc-3c2=O)cc1	p53ts 39C tox inconclusive (no result: HBB splice mod, Epigenetic mod, Ub-GFP proteasome)
c1ccc(-c2cccc(N3CCCC4(CCNCC4)C3)c2)cc1	p53ts 39C tox 12.6µM (no result: Peg3 imprint)
Cc1c(/C=C/C(=O)c2ccc(Cl)s2)cnn1C	none (no result: HBB splice mod, Peg3 imprint, Epigenetic mod, Ub-GFP proteasome)
O=C(N/N=C1\CCc2ccccc21)c1ccccc1O	p53ts 39C tox 4.47µM (no result: HBB splice mod, p53ts 32C tox, Peg3 imprint, Epigenetic mod, Ub-GFP proteasome)
CCOc1cccc(NC(=O)C2CC(=O)N(C)C(=Nc3ccc(OC)cc3)S2)c1 (stereo unspecified)	none (no result: HBB splice mod, Epigenetic mod, Ub-GFP proteasome)
Cn1c(=O)c(-c2ccc(F)cc2)nc2cnc(N3CCOCC3)nc21	none
Cc1ccccc1-c1noc(-c2cccnc2N(C)Cc2ccc(Cl)cc2)n1	none (no result: HBB splice mod, Epigenetic mod, Ub-GFP proteasome)
Cc1cc(-n2c(SCc3ccccc3F)nc3[nH]ncc3c2=O)ccc1Cl	p53ts 39C tox 15.8µM (no result: HBB splice mod, Epigenetic mod, Ub-GFP proteasome)
Cc1cccc(N2CCN(S(=O)(=O)c3ccc(F)c(C(=O)Nc4ccc(C(C)C)cc4)c3)CC2)c1C	none (no result: HBB splice mod, Epigenetic mod, Ub-GFP proteasome)
O=C(/C=C/c1ccc(O)cc1)c1cccs1	p53ts 39C tox inconclusive, p53ts 32C tox 31.6µM (no result: HBB splice mod, Epigenetic mod, Ub-GFP proteasome)
COc1ccc(NC(=O)c2ccco2)cc1NC(=O)COc1ccc(Cl)c(C)c1	p53ts 39C tox 10µM, p53ts 32C tox inconclusive (no result: HBB splice mod, Epigenetic mod, Ub-GFP proteasome)
CNCCC=C1c2ccccc2CCc2ccccc21	p53ts 39C tox 20µM!, p53ts 32C tox 20µM!
O=C(NCCCN1CCN(c2ccccc2F)CC1)c1nnc(Cc2ccc(Cl)cc2Cl)o1	p53ts 39C tox inconclusive (no result: HBB splice mod, Epigenetic mod, Ub-GFP proteasome)
N#C/C(=N\O)c1nc(-c2ccccc2)cs1	none (no result: p53ts 39C tox, HBB splice mod, p53ts 32C tox, Peg3 imprint, Ub-GFP proteasome)
CCCN1CCN(CCCNC(=O)Cn2c(-c3cccs3)cc3ccccc32)CC1	none (no result: p53ts 39C tox, HBB splice mod, Peg3 imprint, Epigenetic mod, Ub-GFP proteasome)
NCCCCNS(=O)(=O)c1ccc2c(Cl)cccc2c1	none (no result: HBB splice mod)
COc1cccc(N2C(=O)C(CC(=O)Nc3ccccc3)N(CCc3sccc3C)C2=O)c1 (stereo unspecified)	none (no result: HBB splice mod, Epigenetic mod, Ub-GFP proteasome)
O=C(Cc1cc(=O)[nH]c(=O)[nH]1)N1CCC(Cc2ccccc2)CC1	p53ts 39C tox inconclusive, p53ts 32C tox 10µM (no result: Epigenetic mod)
CCCn1c(Nc2nc3ccccc3n2C)nc2ccccc21	p53ts 39C tox 10µM, p53ts 32C tox inconclusive
O=C(NCCN1CCCCC1)c1ccc(Cn2c(SCc3ccccc3)nc3cccnc32)cc1	p53ts 39C tox 10µM, p53ts 32C tox 12.6µM (no result: HBB splice mod, Epigenetic mod, Ub-GFP proteasome)
O=C(OCC(=O)N1CCCCCC1)c1n[nH]c(=O)c2ccccc12	none
CCCCNc1ccc(-c2nc(-c3ccccc3)no2)cc1[N+](=O)[O-]	none (no result: HBB splice mod, Epigenetic mod, Ub-GFP proteasome)
c1ccc(-c2noc(-c3ccc4ccccc4c3)n2)nc1	p53ts 39C tox 0.63µM, p53ts 32C tox 0.32µM
O=C(/C=C/c1ccc(OCc2ccccc2)cc1)c1cccs1	p53ts 32C tox inconclusive (no result: HBB splice mod, Epigenetic mod, Ub-GFP proteasome)
Cc1cc(C)c(NC(=O)CCS(=O)(=O)c2cc3c(cc2Cl)NC(=O)CO3)c(C)c1	none (no result: HBB splice mod, Epigenetic mod, Ub-GFP proteasome)
Nc1ncnc2nc(N3CCN(CCO)CC3)[nH]c12	none
COc1cc(/C=C(\C#N)c2nc3ccc(C)cc3[nH]2)ccc1OCc1ccc(C)cc1	p53ts 39C tox 3.98µM, p53ts 32C tox 15.8µM (no result: HBB splice mod, Epigenetic mod, Ub-GFP proteasome)
COC(=O)c1ccccc1NC(=O)Nc1cccc(OCc2cc(=O)n3cccc(C)c3n2)c1	none (no result: HBB splice mod, Epigenetic mod, Ub-GFP proteasome)
COc1cc(/C=C/C(=O)c2cccs2)cc(OC)c1OC	p53ts 39C tox inconclusive, p53ts 32C tox 6.31µM (no result: HBB splice mod, Epigenetic mod, Ub-GFP proteasome)
O=C(CCC1CCCC1)Nc1ccc(OCC(=O)N2CCOCC2)cc1	p53ts 39C tox inconclusive, p53ts 32C tox 7.94µM (no result: HBB splice mod, Peg3 imprint, Epigenetic mod, Ub-GFP proteasome)
CS(=O)c1nc(-c2ccc(Br)cc2)cc(-c2ccccc2)c1C#N (stereo unspecified)	p53ts 39C tox inconclusive, p53ts 32C tox 20µM
